# D2 ag-1 = agonists of human D2 dopamine receptor (beta-arrestin); AID 624465; DiscoveRx PathHunter D2 beta-arrestin, luminescence, 90 min; 100% = 57 uM dopamine signal; P14416; actives 0.084% (n = 360,000); activation, % (test concentration not listed); in the data active = activation above about 40%; inconclusive = between about 15% and that limit
#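 DiscoveRx PathHunter D2 beta-arrestin cells (2,100/well) attached overnight, then compound-stimulated 90 min at 37 C in HBSS/10 mM HEPES/0.1% Tween-20 buffer; beta-galactosidase complementation read by luminescence after 1 h at ambient temperature. Dopamine 57 uM final (EC100) as control.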
# D2 antag = D2 dopamine receptor (human) antagonism. P14416. HEK293 TREx D2 cells, calcium flux, dopamine EC80. inhibition, % at 10 µM. actives 2% (n = 340,000). AID 485344; in the data active = inhibition above about 30%; inactive = below that, where a call was filed; also: 0% is about no effect
#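 Overnight-induced (tetracycline, 30 C) HEK293 T-REx cells carrying force-coupled D2 receive a no-wash calcium dye, then compound, then EC80 dopamine at 180 s; signals are read kinetically throughout.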
# D2 ag-2 = D2 dopamine receptor (human) agonism. P14416. HEK293 T-REx D2 cells, calcium flux agonist mode. activation, % at 2 µM. actives 0.53% (n = 340,000). AID 485358;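 active = activation over 3 SD above normal in the single-dose calcium agonist read, cut at about 30% in these data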; also: 0% is about no effect
#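 In this primary screen, compounds producing a positive calcium signal within 180 s of addition to tetracycline-induced, force-coupled HEK293 Trex D2 cells are flagged; cells are dye-loaded with a no-wash calcium kit beforehand.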
# D2 PAM-1 = D2 dopamine receptor (human) potentiation | potentiation, % at 10 µM | P14416 | actives 0.34% (n = 340,000) | HEK293 T-REx D2, calcium flux, EC20 dopamine potentiation;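 active = potentiation over 3 SD above the plate norm, cut at about 30% in these data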; also: 0% is about no effect
#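 Cells plated with tetracycline inducer and held overnight at 30 C; calcium dye loaded 30–90 min at room temperature; baseline taken, compound added and read 180 s; EC20 dopamine then added and read 180 s.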
# D2 PAM-2 = potentiates the human D2 dopamine receptor allosterically; DiscoveRx D2 beta-arrestin cells, luminescence, 90 min; 100% = 57 uM dopamine signal; potentiation, % (concentration not given with the values); actives 0.23% (n = 360,000); AID 624464; in the data active = potentiation above about 50%; inconclusive = mostly about 30% to 49%
#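 PathHunter D2 cells, attached overnight at 37 deg C, received compound in DMSO plus dopamine at EC20 (50 nM final) for 90 min at 37 deg C. Beta-arrestin recruitment was read as luminescence after 1 h with detection reagent at ambient temperature.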
# D3 ag = activates human D3 dopamine receptor beta-arrestin recruitment | shares compounds with D2 ag-2 | DiscoveRx D3 beta-arrestin cells, luminescence, 90 min | Potency, µM (highest dose often 76.9 µM), for the others: at the highest dose activation, hits mostly activators | actives 4% (n = 2,300) | AID 720506;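 also: potency is read from the fitted curve at half-maximal effect; 100% = dopamine control response; nearly all actives have a fitted effect of over 70% in size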
# Target sequence (P35462 whole entry, looked up): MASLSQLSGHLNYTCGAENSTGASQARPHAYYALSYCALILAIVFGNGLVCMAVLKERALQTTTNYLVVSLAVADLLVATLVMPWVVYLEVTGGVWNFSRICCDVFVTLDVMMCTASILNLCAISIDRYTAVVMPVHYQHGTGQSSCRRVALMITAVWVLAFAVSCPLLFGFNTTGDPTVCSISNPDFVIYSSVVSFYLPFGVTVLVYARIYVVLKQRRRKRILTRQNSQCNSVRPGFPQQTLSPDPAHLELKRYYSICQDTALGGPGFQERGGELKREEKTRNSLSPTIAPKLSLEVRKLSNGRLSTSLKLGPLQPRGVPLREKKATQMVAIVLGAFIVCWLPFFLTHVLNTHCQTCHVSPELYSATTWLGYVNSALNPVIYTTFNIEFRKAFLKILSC
# D2 ag-3 = counter-screen for D3 agonists: human D2 dopamine receptor agonism | shares compounds with D2 ag-2 | DiscoveRx PathHunter D2 beta-arrestin, luminescence, 90 min; response scale: percent relative to full dopamine signal | actives 5.9% (n = 2,300) | AID 720507 | Potency, µM (series often up to 76.9 µM), inactives show at the highest dose activation, actives largely listed as activators; also: potency is read from the fitted curve at half-maximal effect; % of control where 0% means no effect; nearly all actives have a fitted effect of over 70% in size
# Starred values were filed as active, the others as inactive; ? = inconclusive; . = no result shown. Most compounds without a hit are left out; they make up all but 2.4% or so of the library. Unless noted, calls follow the shape of the dose curve; as a rule, active = well fitted activation curve with a large enough effect; inconclusive = small, poorly fitted or top-dose-only effect; inactive = flat fitted curve, though single readings scatter.
SMILES,D2 ag-1,D2 antag,D2 ag-2,D2 PAM-1,D2 PAM-2,D3 ag,D2 ag-3
Cc1ccc(CC(=O)NC2CCN(Cc3ccccc3)CC2)cc1,-2.1,-3.1,0.3,-14.4,-11.6,.,.
CCCN(CCC)CCCNC(=O)CC(C(=O)N1CCc2ccccc21)n1ccnc1 (stereo not drawn),1.6,-11.0,8.0,-17.1,2.5,-16.7%,-2.0%
Cc1ccc(S(=O)(=O)CC(=O)c2ccc([N+](=O)[O-])cc2)cc1,1.4,10.5,0.8,-2.8,0.3,.,.
N#C/C(=C\c1ccc(-c2ccc(F)cc2)o1)C(=O)Nc1nc(-c2cccs2)cs1,-6.4,5.0,-0.1,-2.5,-37.9,.,.
O=C(O)c1ccccc1C(=O)N1CC=C(c2ccccc2)CC1,0.3,3.7,29.1,-17.8,-29.6,-3.1%,5.5%
CCCCn1c(/C=C/c2ccco2)nc2ccccc21,-2.1,63.7*,40.5*,-18.1,-10.3,-5.6%,-1.4%
CN(C)c1ccc(NC(=O)CSC2=Nc3ccccc3C3=NC(CC(=O)NCc4ccccc4)C(=O)N23)cc1 (stereo not drawn),.,.,-3.2,6.8,.,.,.
Cn1c(-c2ccc(S(=O)(=O)N3CCCC3)cc2)csc1=Nc1ccc(Cl)c(Cl)c1,.,.,-1.1,-0.3,.,.,.
C/C(=N\NC(=S)NC1CCCCC1)c1ccccc1,11.2,40.7*,44.6*,-22.7,-43.8,2.5%,30.0%
O=C(CNS(=O)(=O)c1ccccc1)OCc1cccc([N+](=O)[O-])c1,-0.7,-18.2,41.3*,-17.7,-20.5,-1.0%,-0.4%
CC1(C)CC(NC(=O)c2cc([N+](=O)[O-])cc([N+](=O)[O-])c2)CC(C)(C)N1,3.6,0.3,0.2,-14.6,-1.4,.,.
Cc1cccc(C(=O)NCC(c2ccc3c(c2)OCO3)N2CCOCC2)c1 (stereo not drawn),.,.,0.9,-4.9,.,.,.
Cc1ccccc1OCC(=O)Nc1ccc2nc(SCC(=O)N3CCc4ccccc43)sc2c1,.,.,-2.1,15.2,.,.,.
Cc1cc(C)c(NC(=O)Cn2c(=O)n(CCc3ccccc3)c(=O)c3ccccc32)c(C)c1,.,.,.,-3.6,.,.,.
O=C(Nc1ccc(OCc2cc(=O)n3ccccc3n2)cc1)c1ccccc1Cl,.,.,1.1,12.9,.,.,.
Cc1ccccc1C(=O)NCC(=O)NNC(=O)CCN1CCN(c2ccccc2)CC1,13.7,72.1*,82.5*,-18.7,-22.4,?,?
Cc1ccc(CCNC(=O)c2cc3n(n2)CCCN(Cc2ccc(C)cc2)C3=O)cc1,.,.,1.2,3.6,.,.,.
O=S(=O)(NCC1CCCN(Cc2ccccc2O)C1)c1cccc2cccnc12 (stereo not drawn),-3.0,18.1,48.5*,-21.0,-36.5,-5.7%,0.5%
COc1cc(C(=O)OCc2cc(=O)n3ccsc3n2)cc(OC)c1OC,.,.,-0.2,19.1,.,.,.
Cc1ccc2c(c1)C(O)(CC(=O)/C=C/C=C/c1ccccc1)C(=O)N2 (stereo not drawn),-0.7,45.3*,48.1*,-11.4,-5.5,-9.6%,-5.6%
CC1CCCCN1Cc1ccc(-c2nnn(CC(=O)NC3CCCCC3)n2)cc1 (stereo not drawn),-0.7,-14.0,49.6*,-19.2,-1.5,-8.6%,-6.2%
O=C(CSc1nc2c([nH]c3ccccc32)c(=O)n1-c1cccc(Cl)c1)c1ccccc1,.,.,1.3,-2.0,.,.,.
CCOC(=O)c1c(C)oc2c1c1c(c3ccccc32)OCN(CCCC(=O)O)C1,4.4,-4.9,-0.1,9.1,5.8,.,.
CC(Oc1ccc(Br)cc1)C(=O)NNC(=O)CCN1CCN(c2ccccc2)CC1 (stereo not drawn),4.0,61.5*,38.4*,-14.9,-36.2,39.5%,?
Cc1ccc(S(=O)(=O)Nc2cccc(C(=O)NCCN3CCOCC3)c2)cc1F,-6.2,-21.0,0.5,-10.8,-0.6,.,.
SMILES,D2 ag-1,D2 antag,D2 ag-2,D2 PAM-1,D2 PAM-2,D3 ag,D2 ag-3
Cc1ccccc1NC(=O)CN1CCN(C(=O)c2ccco2)CC1,10.6,-14.9,43.8*,-10.6,3.8,-6.5%,22.4%
CC(=O)NC(c1cccc(F)c1)c1nc(-c2ccccc2C)cs1 (stereo not drawn),-3.4,.,.,.,-5.3,.,.
CCOc1ccc(NC(=O)CN2CCN(c3ccc(F)cc3)CC2)cc1S(=O)(=O)N1CCCC1,-3.0,.,.,.,-45.3,.,.
COC(=O)[C@@H](NC(=O)Nc1ccc(S(N)(=O)=O)cc1)C(C)C,-4.2,3.5,69.1*,-21.8,-9.3,-2.2%,0.2%
Cc1cccc(NC(=O)CSc2nc3ccc(NC(=O)COc4ccc(Cl)cc4)cc3s2)c1,.,.,0.8,17.4,.,.,.
CCOc1cc(N2CCOCC2)c(OCC)cc1NC(=O)COc1cccc(CC)c1,-1.5,-33.7,0.3,14.4,1.0,-9.0%,2.0%
COc1ccc(C2c3c(-c4ccccc4)n[nH]c3C(=O)N2c2ccc(C(=O)O)cc2)cc1 (stereo not drawn),-1.8,39.0*,0.0,4.6,-7.6,-1.7%,-1.9%
CSCC[C@H](NC(=O)C1CCN(S(=O)(=O)c2ccc(C)cc2)CC1)C(=O)NC1CCS(=O)(=O)C1 (stereo partly drawn),-2.6,13.0,53.2*,-17.6,-5.8,-1.5%,-3.4%
O=c1[nH]c(C2CCN(S(=O)(=O)c3ccc(C(F)(F)F)cc3)CC2)nc2c1nnn2Cc1cccc(F)c1,-2.1,-12.2,0.6,0.0,-13.4,.,.
COc1ccc(S(=O)(=O)N2CCC(N3CCN(Cc4ccccc4)CC3)CC2)cc1,13.7,73.5*,77.1*,-20.0,-2.2,-9.0%,26.9%
CCCn1c(N)c(C(c2ccc(OC)cc2)N2CCN(c3ccccc3)CC2)c(=O)[nH]c1=O (stereo not drawn),6.6,3.0,42.8*,-9.6,-9.0,-7.9%,7.2%
O=C1c2ccncc2C(=O)N1c1cccc(Cl)c1,-0.8,4.9,-0.1,-2.8,-7.0,.,.
COc1ccc(/C=C2\CC/C(=C\c3ccc(OC)c(OC)c3)C2=O)cc1OC,-2.9,-2.8,1.5,12.2,-8.2,.,.
CCOc1ccccc1N1CCN(Cc2ccc(Br)s2)CC1,1.8,.,.,-24.8,-5.1,-5.8%,3.8%
COCC(=O)Nc1nnc(-c2ccc(C(C)(C)C)cc2)s1,-9.6,-1.9,2.0,6.9,-9.9,16.1%,-0.1%
COc1ccc(CN2CCN(C(=O)c3ccco3)CC2)cc1,77.4*,87.3*,86.6*,-19.6,65.2*,?,10µM*
CC(=O)Nc1ccc(NC(=O)Nc2cccc(Cl)c2)cc1,-4.7,15.8,-0.4,-4.8,-24.6,.,.
CCCCN(CCCC)C(=O)CN(C)S(=O)(=O)c1ccc2c(c1)c(=O)n(C)c(=O)n2C,.,.,0.7,15.6,.,.,.

# Source: PubChem BioAssay (National Center for Advancing Translational Sciences (NCATS))
